# Sampled rows, rich in hits. Any-hit rate of the full collection: about 2.3%.
# NTR1 agonist: agonists of human neurotensin receptor NTR1; P30989; NTR1-U2OS beta-arrestin-GFP spot imaging, agonist mode; activation, % at 20 µM; actives 0.17% (n = 330,000);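 active = activation at or above 40% of the spot to cytoplasm intensity ratio, with at least 20 cells analyzed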;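 also: 0% = DMSO without peptide and 100% = 100 nM NTR1 peptide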
# Granule exo inh: blocks lytic granule exocytosis; AID 651702; actives 0.66% (n = 360,000); inhibition, % at 10 µM; TALL-104 LAMP-1 surface exposure, flow cytometry; cells stimulated with thapsigargin and PMA;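 active = inhibition above about 55%, limit read from the data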
# ABHD5 PLIN5 PPI: inhibitors of human ABHD5-perilipin-5 interaction; Q00G26+Q8WTS1; Split G. princeps luciferase complementation, luminescence, 4 h; inhibition, % at 4 µM; actives 0.78% (n = 360,000); AID 602281;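 active = inhibition above the mean inhibition across every tested compound plus 3 SD, cut at about 22% in these data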;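 also: 0% = DMSO only wells and the 100% control is not disclosed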
# B2AR ag: human beta-2 adrenergic receptor agonism by FAP | response, % (test concentration not listed) | actives 0.43% (n = 340,000) | P07550 | Am2.2-beta2AR cells, FAP receptor internalization, flow cytometry;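 active = response above a set limit, near 3 SD of response in nonfluorescent compounds, cut at about 42% in these data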
# Target sequence (P07550 whole entry, looked up): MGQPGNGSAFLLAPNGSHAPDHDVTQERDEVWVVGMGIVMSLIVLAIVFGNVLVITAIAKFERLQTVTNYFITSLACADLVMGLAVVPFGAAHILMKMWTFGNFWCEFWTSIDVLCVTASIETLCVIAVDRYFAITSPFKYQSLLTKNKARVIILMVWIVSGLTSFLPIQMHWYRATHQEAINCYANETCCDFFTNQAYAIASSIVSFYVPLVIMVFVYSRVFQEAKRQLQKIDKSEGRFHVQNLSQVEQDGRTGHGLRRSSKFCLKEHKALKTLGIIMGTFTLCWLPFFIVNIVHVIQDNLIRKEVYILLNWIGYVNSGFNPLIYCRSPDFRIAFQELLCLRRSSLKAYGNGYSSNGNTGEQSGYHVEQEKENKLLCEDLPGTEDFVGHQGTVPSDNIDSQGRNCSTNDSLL
# HTR2A ag: mouse HTR2A agonism via beta-arrestin recruitment; P35363; CHO-K1 mHTR2A beta-arrestin complementation, luminescence; percent of 30 µM serotonin response; activation, % at 7.6 µM; actives 0.66% (n = 360,000); AID 624169;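 active = activation above a run cutoff, the mean activation of all tested compounds plus 3 SD, cut at about 14% in these data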;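 also: 0% = plate median of compound wells and 100% = 30 µM serotonin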
# OPRM1 ag: counter-screen for mouse HTR2A agonists: human mu opioid receptor agonists | shares compounds with HTR2A ag | U2OS OPRM1 beta-arrestin PathHunter, luminescence; DMSO 0%, DAMGO 9.3 µM 100% | activation, % at 9.3 µM | actives 5.3% (n = 2,300) | AID 624380;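 active = mean activation above the mean of DMSO-only wells plus 3 SD, cut at about 0.5% in these data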
# m5-HT2A ag conf: confirmation of mouse HTR2A serotonin receptor agonists. CHO-K1 PathHunter beta-arrestin recruitment, luminescence; DMSO 0%, 30 µM serotonin 100%. activation, % at 7.6 µM. actives 19% (n = 2,300). shares compounds with HTR2A ag;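 active = mean activation across triplicates above the hit threshold derived in the original primary screen, cut at about 15% in these data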
# * = called active by the depositor; ? = inconclusive; · = not tested or not shown.
SMILES,NTR1 agonist,Granule exo inh,ABHD5 PLIN5 PPI,B2AR ag,HTR2A ag,OPRM1 ag,m5-HT2A ag conf
O=C(N/C(=C/c1ccco1)C(=O)N1CCCCC1)c1cccs1,2,-4,-3,-27,-4,·,·
COc1ccc(-c2csc(NC(C)=O)n2)cc1OC,1,1,3,2,-5,·,·
COc1cc2[nH]c(C)c(-c3ccccc3)c(=O)c2cc1Cl,·,-1,1,·,25*,-1,14*
CCCOc1ccc(CNCCCOCC)cc1OC,1,0,-2,7,2,·,·
CC(CCc1ccccc1)NC(=O)CNC(=O)N1CC(=O)Nc2ccccc21 (configuration not stated),0,-5,11,0,15*,-1,0
COc1ccc(OC)c(NC(=O)CSc2nc3[nH]c(=O)[nH]c(=O)c3s2)c1,·,-2,11,0,18*,-1,1
C#C[C@]1(O)CCC2C3CCC4=CC(=O)CC[C@@H]4C3CC[C@@]21C (some centres not stated),1,-2,5,4,15*,-1,4
Cn1c(Cn2c(=O)sc3ccccc32)nnc1SCC(=O)Nc1ccccc1,-1,-1,1,-5,20*,0,-5
O=C(c1ccco1)N1CCN(Cc2ccc(Br)cc2)CC1,0,5,5,2,15*,0,90*
O=C(Nc1c(C(=O)N2CCOCC2)cnn1-c1ccccc1)c1ccccc1,1,-1,4,13,5,·,·
O=C1NC(=O)C(Cc2cccc(Oc3ccccc3)c2)S1 (configuration not stated),0,30,1,8,15*,-1,0
O=C(O)/C=C/C(=O)NCCc1cccc(Cl)c1,0,-5,5,1,26*,0,8
CN1C(=O)C(CC(=O)NC2CCCCC2)SC1=Nc1ccccc1 (configuration not stated),-1,1,-2,-2,23*,-1,-3
COc1ccc(S(=O)(=O)Nc2ccc(N3CCOCC3)nc2)cc1,1,1,2,2,-1,·,·
CCC(=O)N1CCN(c2nc(CC)nc3sc4c(c23)CCCC4)CC1,3,0,-3,-5,3,·,·
CCOc1cc(N2CCOCC2)c(OCC)cc1NC(=O)CN1C(=O)NC(CC)(c2ccc(F)cc2)C1=O (configuration not stated),·,-5,-3,6,15*,-1,1
COc1ccc2c(c1)OC(=O)CC2c1ccccc1OC (configuration not stated),0,-5,0,1,16*,0,-3
COc1cc(C(CC(=O)Nc2cc(C)ccn2)N2Cc3ccccc3C2=O)cc(OC)c1OC (configuration not stated),0,4,0,8,1,·,·
COc1cc(C(C)=O)ccc1OCC(=O)N1CCC(Cc2ccccc2)CC1,·,?,1,·,8,·,·
CCOC(=O)C(C)CC(C)C(=O)N1CCOCCOCCN(C(=O)C(C)CC(C)C(=O)OCC)CCOCC1 (configuration not stated),0,0,-2,1,-4,·,·
CCCCCCCCNCCS(=O)(=O)NCc1ccc(OC)cc1,·,50,-7,11,-1,·,·
O=C(CSc1ncnc2c1cnn2-c1ccccc1)NC1CCCC1,0,0,7,0,6,·,·
O=C(/C=C/c1cccc([N+](=O)[O-])c1)NCCSCc1ccc(Cl)cc1Cl,2,3,1,-6,1,·,·
O=C(NNc1c2ccccc2nc2ccccc12)c1ccccc1Cl,9,-4,-1,-10,-6,·,·
O=C(c1ccccc1)C1Oc2ccccc2C2CC(c3cccs3)=NN12 (configuration not stated),3,0,-1,12,-6,·,·
Oc1cc2c(cc1O)[C@@H](c1ccccc1)CNCC2,·,0,-8,3,19*,0,48*
